Source: PubChem BioAssay
Most compounds without a hit are left out; they make up all but 19% or so of the library.
DT40 TDP1 CPT: DT40-hTDP1 cell growth loss with CPT. chicken DT40 Tdp1-/-;hTDP1 cells + 20 nM CPT, ATP luminescence, 48 h. 420,000 compounds, 12% hits. Potency, µM (highest dose often 46.2 µM), without a hit: at the top dose activity change, negative = growth inhibition, hits mostly inhibitors; also: potency is read from the fitted curve at half-maximal effect; nearly all actives have a fitted effect of over 55% in size
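Chicken DT40 Tdp1-/- cells complemented with human TDP1, 400 cells/well, exposed to compounds plus 20 nM camptothecin for at least 48 h at 37 C; viability read as ATP content by CellTiter-Glo luminescence.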
DT40 TDP1 no CPT: qHTS for Inhibitors of human tyrosyl-DNA phosphodiesterase 1 (TDP1): qHTS in cells in absence of CPT; 420,000 compounds, 15% hits; DT40 Tdp1-/- hTDP1 cells, no CPT, ATP luminescence, 48 h; Potency, µM (highest dose often 46.2 µM), without a hit: at the top dose activity change, negative = growth inhibition, usual class: inhibitors; also: potency is read from the fitted curve at half-maximal effect; nearly all actives have a fitted effect of over 55% in size
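No-CPT arm: Tdp1-/-;hTDP1 DT40 cells (400/well) plus compounds, incubated ≥48 hr at 37 °C. Readout CellTiter-Glo luminescence.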
HT1080 IDH1KD tx: kills HT-1080 cells with IDH1 knockdown. HT-1080 IDH1 knockdown viability, ATP luminescence, 48 h. Potency, µM (top dose mostly 46.1 µM), inactives show at the top dose activity, negative = toxicity, actives largely listed as cytotoxic. 360,000 compounds, 2% hits;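 also: potency is read from the fitted curve at half-maximal effect; 0% = DMSO wells and -100% = cell-free medium wells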
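Viability of IDH1-knockdown HT-1080 fibrosarcoma cells was assessed by CellTiter-Glo after 48 h at 37 °C with titrated compound; concentration-effect curves were classified by fit quality and response size.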
IL-1B inflam inh: blocks inflammasome-driven IL-1 beta release; 360,000 compounds, 4.7% hits; THP-1 LPS/ATP IL-1B secretion, AlphaLISA, 16 h; stronger effect = lower value; AID 743279; activity change, % at 57.5 µM; in the data active = activity change below about -50%; inconclusive = mostly about -30% to -49%
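THP-1 cells pretreated 1 hr with compounds (up to 57.5 uM final), then stimulated with LPS (250 ng/mL final) plus ATP (1.25 mM final); secreted IL-1B measured by AlphaLISA after 16 hr, decreased signal indicating inhibition.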
HT1080-NT tox: kills 2HG-producing HT-1080-NT fibrosarcoma cells; HT-1080-NT fibrosarcoma viability, CellTiter-Glo ATP luminescence, 48 h; Potency, µM (top dose mostly 46.1 µM), without a hit: at the top dose activity, negative = less viability, hits mostly cytotoxic; 360,000 compounds, 1.6% hits;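 also: NT is the 2HG producing partner of a matched IDH1 knockdown line; potency is read from the fitted curve at half-maximal effect; 0% = DMSO-treated cells and -100% = media-only wells without cells; nearly all actives have a fitted effect of over 55% in size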
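HT-1080-NT fibrosarcoma cells (2HG-overproducing), 750 cells/well in RPMI with 5% FBS, dosed after 2 h and incubated 48 h at 37C. CellTiter-Glo luminescence normalized to DMSO and no-cell wells; concentration-response curves fitted and classed.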
* hit, by the source's call; ? = inconclusive; · = not tested or not shown. Unless noted, calls follow the shape of the dose curve; as a rule, active = well fitted curve in the direction sought with a large enough effect; inconclusive = small, poorly fitted or top-dose-only effect, or another doubt; inactive = no such curve, though single readings can be large; an effect the other way counts as inactive or inconclusive. Unless noted, % is scaled to controls: 0 for no effect and ±100 for the full control effect.

SMILES | DT40 TDP1 CPT | DT40 TDP1 no CPT | HT1080 IDH1KD tx | IL-1B inflam inh | HT1080-NT tox
Cc1cccc(-n2c(-c3ccco3)nc3c(cnn3-c3ccccc3C)c2=O)c1 | 21µM* | ? | · | · | ·
c1ccc(-n2nnnc2Oc2cccc3cccnc23)cc1 | -15% | -6% | ? | 3 | 7.9µM*
Cc1cc(NC(=O)Cc2c(F)cccc2Cl)no1 | 15µM* | ? | -10% | 3 | 5%
CCc1nc2ccc(C(=O)N3CCCCC3)cn2c1N(CCC(C)C)CCN(C)C | -30% | -27% | 15% | -14 | 16%
CC1(C)CC(Nc2ccc(C(F)(F)F)cc2[N+](=O)[O-])CC(C)(C)N1 | -21% | ? | ? | -52* | -24%
CCOC(=O)Cn1c(=O)c2c(nc(N3CCCCC3)n2Cc2ccccc2)n(C)c1=O | 21µM* | 15µM* | -6% | -1 | -27%
COc1ccc(C)cc1NC(=O)NC1CC(=O)N(c2ccc3c(c2)OCCO3)C1 (stereo unspecified) | -29% | -5% | 0% | -2 | 1%
O=C(CCNS(=O)(=O)c1ccc(Br)cc1)NC1CCC(O)CC1 (stereo unspecified) | -6% | -4% | -1% | 14 | 6%
O=C1CCC[C@@H]2[C@@H](Cc3ccccc3)[C@@H](Nc3ccccc3)C[C@@H]3CCN1[C@@H]32 | ? | 11µM* | · | · | ·
CCOc1ccccc1C1c2[nH]c3ccccc3c2C[C@H]2C(=O)N(C3CC3)CC(=O)N12 (stereo partly specified) | 3% | 11% | -1% | -4 | -2%
COc1cc(OC)cc(-c2cc(N)n(S(=O)(=O)Cc3ccccc3)n2)c1 | ? | 18µM* | -6% | -15 | 4%
CCN(CC)C(=O)C1=C(C)N(Cc2ccc(F)cc2)C(=O)C(CC(=O)NCc2cccs2)C1 (stereo unspecified) | -6% | -8% | 5% | ? | 1%
CCN(CC(=O)Nc1cc(Cl)ccc1C)C(=O)c1oc2ccc(OC)cc2c1C | ? | ? | -4% | -15 | 0%
Cc1nn(Cc2ccccc2)c(C)c1/C=N/NC(=O)c1ccccc1O | 5% | 16% | -25% | 3 | ?
CC(C)[C@H](NC(=O)N1CCn2c1nc1ccccc12)C(=O)NCC1CCCO1 (stereo partly specified) | 2% | 0% | 2% | -2 | 16%
O=C(NCc1ccco1)c1cc(-c2ccccc2)nc2ccccc12 | 2% | ? | -11% | -12 | -14%
O=C(Nc1nnc(-c2cc(Cl)ccc2Cl)o1)c1ccco1 | ? | 16µM* | 6% | 7 | 12%
CC(=O)NCC1CCCN(Cc2cn(-c3ccccc3)nc2-c2ccc3c(c2)OCO3)C1 (stereo unspecified) | ? | ? | 1% | -2 | -18%
Cc1cccc(OCC(=O)NC(=S)Nc2ccccc2N2CCOCC2)c1C | -21% | -6% | -3% | 1 | -2%
CN(C(=O)COC(=O)c1ccc([N+](=O)[O-])cc1)c1ccccc1 | 5% | -25% | 18% | -11 | 11%
Cc1cc(C)nc(SCc2ccc(C(=O)N/N=C3\CC(C)CC(C)(C)C3)cc2)n1 (stereo unspecified) | -2% | ? | -1% | -11 | -2%
CCCC(CCC)C(=O)NC1CCN(Cc2ccccc2)CC1 | 7% | -2% | -6% | 6 | -2%
COc1cccc(N2CCN(C(=O)c3cc(-c4ccccc4)nc4c3cnn4C(C)C)CC2)c1 | ? | ? | -15% | ? | 2%
CCN(CC)S(=O)(=O)c1ccc(OC)c(NC(=O)c2cc([N+](=O)[O-])ccc2N2CCOCC2)c1 | ? | 16µM* | 0% | -4 | -3%
CSc1ccc(CCNC(=O)CN2C(=O)COc3ccc(S(=O)(=O)N4CCCC4)cc32)cc1 | 23µM* | ? | · | · | ·
SMILES | DT40 TDP1 CPT | DT40 TDP1 no CPT | HT1080 IDH1KD tx | IL-1B inflam inh | HT1080-NT tox
CNC(=O)c1sc(N2N=C3/C(=C/c4ccccc4)CCCC3C2c2ccccc2)nc1C (stereo unspecified) | ? | 13µM* | ? | -12 | -2%
O=C(c1ccc2c(c1)N(Cc1cccc(Cl)c1)C(=O)c1ccccc1S2=O)N1CCC(Cc2ccccc2)CC1 (stereo unspecified) | 3.3µM* | 4.6µM* | · | · | ·
O=C1NC[C@H](CCCCN2C[C@H](Cc3ccccc3)N(CC3CCCCC3)C(=O)C2=O)N(CCc2ccccc2)C1=O | -29% | ? | 14% | -51* | 23%
COc1ccc(/C=C(/C#N)C(=O)NC2CCCCC2)cc1Br | ? | ? | 14% | -14 | 17%
COC(=O)c1ccc(Oc2nc3c(c(=O)n(C)c(=O)n3C)n2Cc2ccc(Cl)c(Cl)c2)cc1 | 4% | -5% | · | · | ·
CN(C)c1nc(OCCNC(=O)COc2ccccc2Cl)nc(N(C)C)n1 | ? | 10µM* | 15% | 12 | 23%
O=C(NC1CCCCCC1)C1CCN(S(=O)(=O)c2c(Cl)cccc2Cl)CC1 | 23µM* | 23µM* | -2% | 0 | 10%
Cc1cc(C)c(NC(=O)/C(C#N)=C/c2ccc(OCc3ccc(F)cc3)cc2)c(C)c1 | 2.6µM* | 6.5µM* | 3% | -2 | -3%
COP(=O)(OC)OC(C(=O)c1ccccc1)c1ccc(Cl)cc1 (stereo unspecified) | -7% | -11% | -2% | -14 | -2%
CCCC(=O)Nc1ccc(N2CCOCC2)cc1 | -24% | -1% | -2% | 5 | -6%
CSc1cccc(NC(=O)CNC(=O)c2ccc3c(c2)OCO3)c1 | -23% | -7% | 6% | 8 | 5%
CC(C)(C)c1ccccc1OCC(=O)Nc1ccccc1C(=O)NCc1cccnc1 | ? | 16µM* | ? | -90* | ?
Cc1cccc(NS(=O)(=O)c2cccc(C(=O)N3CCC3)c2)c1 | -18% | -20% | 0% | -4 | -5%
COc1ccc2c(c1)CCc1cn[nH]c1-2 | ? | 23µM* | -8% | -10 | 0%
COc1ccc(OC)c(NC(=O)Cn2cnc3ccc(S(=O)(=O)N4CCC(C)CC4)cc3c2=O)c1 | 23µM* | ? | · | · | ·
CS(=O)(=O)N1N=C(c2ccc(Br)cc2)CC1c1ccc2c(c1)OCO2 (stereo unspecified) | ? | ? | 10% | 5 | 17%
O=C(Cc1cccs1)N[C@@H]1c2ccccc2CC[C@H]1OCc1ccccc1 | ? | ? | 1% | -7 | 2%
O=C(Nc1cc(Cl)c(Cl)cc1Cl)c1cccnc1 | ? | -3% | 6% | 38 | 3%
Cc1cccc(C(=O)NCCc2nc3ccccc3n2Cc2ccc(Cl)cc2)c1 | 21µM* | ? | · | · | ·
